Assay [1] concerns the target Lysosomal acid glucosylceramidase (Homo sapiens) (UniProt P04062). The assay is described as follows: Glucocerebrosidase-p2 (AID 348; in the data active means potency below about 10 µM; further: potency means the concentration at half of the fitted maximal effect). Particulars: purified GBA, blue fluorogenic substrate, 40 min. In short, it runs like this:
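Compounds titrated from 0.6 nM upwards against 0.2 nM enzyme in pH 5.9 citric acid/KH2PO4, taurocholate, tween-20; blue fluorogenic substrate 80 uM, 40 min room temperature, stopped and read Ex 365/Em 440 for AC50.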

Assay [2] in a line: AP1 Signaling Pathway (AID 357). Further: on the % scale 0 is the no-effect control and ±100 the full control effect. The note with it: ME-180 AP-1-bla reporter, EGF-induced, beta-lactamase ratio, 5 h; at 7.69 µM (top of the series) unless noted. In a few lines: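 First, ME-180 AP-1-bla cells were cultured overnight at 37 °C in low-serum Opti-MEM. Next, titrated compounds with EC50 EGF were incubated 5 hours. Finally, CCF4 was added for 2.5 hours and the 460/530 nm ratio recorded.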

Assay [3] has as its target Cytochrome P450 1A2 (Homo sapiens) (UniProt P05177). The assay is described as follows: p450-cyp1a2 (AID 410; calls by dose curve; further: potency means the concentration at half of the fitted maximal effect;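 on activity change, negative = inhibition: -100% = full effect of reference inhibitor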). The note with it: recombinant CYP1A2, luciferin-ME demethylation, luminescence; series mostly up to 11.4 µM. In a few lines:
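20nM CYP1A2 with 100uM Luciferin-ME (at Km) in 100mM KPO4; compound preincubated 10 min, NADPH regeneration added, 60 min at room temperature. Luciferin quantified by luminescence after detection reagent; normalized to 57 uM furafylline.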

A short description of assay [4]: NFAT Signaling Pathway (AID 444).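 Further: carbachol stimulus at about its EC50 of 1 µM final; on the % scale 0 is the no-effect control and ±100 the full control effect.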 Particulars: Jurkat NFAT-bla M1, carbachol, beta-lactamase ratio, 5 h; at 7.69 µM (top of the series) unless noted. In a few lines: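 Jurkat cells with NFAT-driven β-lactamase reporter and co-expressed M1 receptor, stimulated with carbachol (final 1 uM, ~EC50), compound titration, 5 h at 37 °C. CCF4 loaded 1 h at RT; 460/530 nm ratio gave %activity and AC50.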

Assay [5] can be described thus: Stat Signaling Pathway (AID 446).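 Further: ME-180 cervical cancer cells given 40 pM IL-6 alongside compound; SIE-controlled beta-lactamase reporter measured as 460/530 nm FRET emission ratio; on the % scale 0 is the no-effect control and ±100 the full control effect.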 The note with it: ME-180 SIE beta-lactamase reporter, IL-6 stimulated, 5 h; at 7.69 µM (top of the series) unless noted. In short, it runs like this:
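Screening format detects activators and inhibitors alike: ME-180 SIE-bla cells stimulated at 40 pM IL-6 for 5 hrs with compound, then dual-emission beta-lactamase read at 405 nm excitation.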

In assay [6] the target is Glucocorticoid receptor (Homo sapiens) (UniProt P04150). The assay is described as follows: GR-GFP Redistribution (AID 450;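 active means compounds whose dose series gives a full or clear partial fitted curve of increased nuclear translocation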; further: potency means the concentration at half of the fitted maximal effect). The note with it: U2OS GR-GFP nuclear translocation, laser cytometry, 2 h.
Assay [7] has the same target. The assay is described as follows: GR-EFC Redistribution (AID 451; calls by dose curve; further: potency means the concentration at half of the fitted maximal effect). The note with it: CHO-K1 GR-EFC translocation, beta-gal luminescence, 2 h. In a few lines: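 CHO-K1 cells expressing nuclear EA and GR-ED fragments of b-gal; compounds titrated up to 46 uM final, 2 h at 37 C. GR nuclear translocation read as complemented b-gal luminescence after 1 h RT detection.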

Assay [8] deals with Mitogen-activated protein kinase 10 (Mus musculus) (UniProt Q61831). Briefly: JNK3 AlphaScreen Assay (AID 530).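 Further: kinase came from lysate of stimulated human HepG2 cells; signal reports phosphorylation of biotinylated GST-cJun 1-79 at Ser73 with 10 µM ATP; on the % scale 0 is the no-effect control and ±100 the full control effect.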 Particulars: JNK3 lysate, c-Jun phosphorylation; series mostly up to 11.4 µM. In short, it runs like this:
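Pre-activated (IL-1β/TNFα) JNK3 in HepG2 lysates phosphorylates biotin-GST-cJun(1-79), 10 uM ATP; anti-phospho-cJun(Ser73) AlphaScreen read at room temperature, pH 7.6 Tris buffer. Compounds pre-incubated 15 min as titrations.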
(In Alpha technology, singlet oxygen from a donor bead excites a nearby acceptor bead.)

In assay [9] the target is 3',5'-cyclic-AMP phosphodiesterase 4B (Homo sapiens) (UniProt Q07343). Briefly: qHTS Assay for Inhibitors of PDE-IV (AID 607; active means well fitted activation curve with a large enough effect in the main read-out, with a control signal flat, not every such curve was filed as active; further: % of control where 0% means no effect). Particulars: HEK293 ACTOne CNG channel cells, membrane potential fluorescence; series mostly up to 22.9 µM. In a few lines:
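The readout is membrane depolarisation from a cAMP-sensing CNG channel, detected with a potential dye at ex 535/em 590. Cells were HEK293-derived (endogenous PDE-IV) at 1000 cells/well, titrated up to 22.9 uM final.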
For orientation: In qHTS, concentration-response curves come from the screen itself.

Assay [10] addresses Cytochrome P450 2C9 (Homo sapiens) (UniProt P11712). Briefly: qHTS Assay for Inhibitors and Substrates of Cytochrome P450 2C9 (AID 883; active means well fitted inhibition curve with a large enough effect; further: nearly all actives have a fitted effect of over 60% in size; further: potency means the concentration at half of the fitted maximal effect). Particulars: recombinant CYP2C9, luciferin-H luminescence, 60 min; series mostly up to 11.4 µM. In short, it runs like this:
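Signal: luciferase luminescence reporting luciferin produced by CYP2C9. Conditions: 10nM enzyme, Luciferin-H 100uM at KM, 25mM KPO4, 37C, 60 min NADPH-driven reaction. Reference: 57uM sulphaphenazole as 100% inhibition.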

Assay [11] addresses Cytochrome P450 2D6 (Homo sapiens) (UniProt P10635). The assay is described as follows: qHTS Assay for Inhibitors and Substrates of Cytochrome P450 2D6 (AID 891; active means well fitted inhibition curve with a large enough effect; further: potency means the concentration at half of the fitted maximal effect; nearly all actives have a fitted effect of over 60% in size). Particulars: recombinant CYP2D6, luciferin-ME EGE luminescence; series mostly up to 11.4 µM. In short, it runs like this:
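Human CYP2D6 (5 nM) with 30 uM Luciferin-ME EGE (at Km) in 100 mM KPO4, compound preincubated 10 min, then NADPH regeneration system for 60 min at room temperature. Luciferin read by luminescence; normalized to 1.43 uM quinidine.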

Unmarked numbers belong to inactive results. Records with an inconclusive call do not appear. Activity calls are given as the source filed them. Unless noted, the call rests on the fitted dose curve; in most records, active means well fitted curve in either direction with a large enough effect (not every such curve was filed as active); inconclusive means small, poorly fitted or top-dose-only effect, or another doubt; inactive means flat fitted curve, though single readings scatter. Bounds are passed on as bounds.

Sequence of Cytochrome P450 1A2 (Homo sapiens) (P05177 whole entry, looked up): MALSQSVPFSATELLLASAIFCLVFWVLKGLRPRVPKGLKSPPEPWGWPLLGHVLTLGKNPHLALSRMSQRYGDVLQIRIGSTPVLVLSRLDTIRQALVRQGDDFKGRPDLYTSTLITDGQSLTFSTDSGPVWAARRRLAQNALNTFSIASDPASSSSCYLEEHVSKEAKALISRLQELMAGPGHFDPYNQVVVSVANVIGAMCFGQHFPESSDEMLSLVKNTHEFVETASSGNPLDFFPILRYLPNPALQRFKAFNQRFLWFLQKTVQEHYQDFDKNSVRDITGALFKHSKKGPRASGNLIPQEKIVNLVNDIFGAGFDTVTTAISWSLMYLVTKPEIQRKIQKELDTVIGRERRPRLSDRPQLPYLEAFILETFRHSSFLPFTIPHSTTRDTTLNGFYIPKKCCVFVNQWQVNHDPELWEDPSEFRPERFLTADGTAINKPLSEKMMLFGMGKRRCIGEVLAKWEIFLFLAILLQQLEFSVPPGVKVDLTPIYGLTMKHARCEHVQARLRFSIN
Sequence of Glucocorticoid receptor (Homo sapiens) (P04150 whole entry, looked up, the tested form may be a part): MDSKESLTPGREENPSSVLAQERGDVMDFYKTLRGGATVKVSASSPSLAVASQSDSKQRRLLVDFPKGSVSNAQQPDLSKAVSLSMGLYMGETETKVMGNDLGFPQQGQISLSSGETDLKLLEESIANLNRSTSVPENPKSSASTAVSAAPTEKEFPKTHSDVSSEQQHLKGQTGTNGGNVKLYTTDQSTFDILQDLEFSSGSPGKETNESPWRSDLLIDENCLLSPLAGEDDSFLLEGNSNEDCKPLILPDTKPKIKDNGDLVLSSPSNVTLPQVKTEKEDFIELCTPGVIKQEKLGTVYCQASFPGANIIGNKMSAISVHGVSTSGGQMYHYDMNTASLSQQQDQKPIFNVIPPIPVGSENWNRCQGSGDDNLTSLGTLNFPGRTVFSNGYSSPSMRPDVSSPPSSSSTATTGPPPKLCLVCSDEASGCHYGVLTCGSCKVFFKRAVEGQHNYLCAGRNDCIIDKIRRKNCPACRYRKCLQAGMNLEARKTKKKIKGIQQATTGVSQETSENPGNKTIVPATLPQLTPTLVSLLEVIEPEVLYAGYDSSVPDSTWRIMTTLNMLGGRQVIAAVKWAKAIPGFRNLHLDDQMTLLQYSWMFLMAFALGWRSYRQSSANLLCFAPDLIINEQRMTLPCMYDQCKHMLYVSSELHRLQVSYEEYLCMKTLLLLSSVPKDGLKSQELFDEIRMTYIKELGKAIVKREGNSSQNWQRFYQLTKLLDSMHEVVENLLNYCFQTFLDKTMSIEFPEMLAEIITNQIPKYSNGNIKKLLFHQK
Sequence of Cytochrome P450 2C9 (Homo sapiens) (P11712 whole entry, looked up): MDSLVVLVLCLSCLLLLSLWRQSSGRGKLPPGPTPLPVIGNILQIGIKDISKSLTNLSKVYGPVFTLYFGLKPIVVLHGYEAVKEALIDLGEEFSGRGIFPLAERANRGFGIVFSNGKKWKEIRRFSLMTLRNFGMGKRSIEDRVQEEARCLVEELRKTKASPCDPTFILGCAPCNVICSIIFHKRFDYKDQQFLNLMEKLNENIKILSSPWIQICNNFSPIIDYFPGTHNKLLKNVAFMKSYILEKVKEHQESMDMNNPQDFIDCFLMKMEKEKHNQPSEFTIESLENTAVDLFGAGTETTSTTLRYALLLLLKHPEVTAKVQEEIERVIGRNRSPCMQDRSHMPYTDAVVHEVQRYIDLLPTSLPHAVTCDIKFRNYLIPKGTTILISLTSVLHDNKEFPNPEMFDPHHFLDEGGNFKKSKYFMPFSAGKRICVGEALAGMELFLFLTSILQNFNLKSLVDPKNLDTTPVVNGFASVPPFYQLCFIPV
Sequence of Lysosomal acid glucosylceramidase (Homo sapiens) (P04062 whole entry, looked up): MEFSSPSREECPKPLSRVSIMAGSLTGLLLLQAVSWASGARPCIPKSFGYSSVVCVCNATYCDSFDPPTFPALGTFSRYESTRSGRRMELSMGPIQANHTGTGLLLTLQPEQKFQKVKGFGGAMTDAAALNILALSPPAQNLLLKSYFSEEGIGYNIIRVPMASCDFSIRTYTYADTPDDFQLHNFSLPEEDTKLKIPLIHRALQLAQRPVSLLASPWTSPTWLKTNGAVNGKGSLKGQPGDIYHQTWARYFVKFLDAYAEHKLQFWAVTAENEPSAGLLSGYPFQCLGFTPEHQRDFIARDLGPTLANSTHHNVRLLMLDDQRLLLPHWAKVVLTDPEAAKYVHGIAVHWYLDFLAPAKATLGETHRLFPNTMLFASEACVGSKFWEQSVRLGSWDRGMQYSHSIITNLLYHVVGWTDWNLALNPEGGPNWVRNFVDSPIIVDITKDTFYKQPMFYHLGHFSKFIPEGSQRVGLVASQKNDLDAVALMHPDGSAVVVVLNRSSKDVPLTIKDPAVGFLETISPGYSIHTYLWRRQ
Sequence of 3',5'-cyclic-AMP phosphodiesterase 4B (Homo sapiens) (Q07343 whole entry, looked up): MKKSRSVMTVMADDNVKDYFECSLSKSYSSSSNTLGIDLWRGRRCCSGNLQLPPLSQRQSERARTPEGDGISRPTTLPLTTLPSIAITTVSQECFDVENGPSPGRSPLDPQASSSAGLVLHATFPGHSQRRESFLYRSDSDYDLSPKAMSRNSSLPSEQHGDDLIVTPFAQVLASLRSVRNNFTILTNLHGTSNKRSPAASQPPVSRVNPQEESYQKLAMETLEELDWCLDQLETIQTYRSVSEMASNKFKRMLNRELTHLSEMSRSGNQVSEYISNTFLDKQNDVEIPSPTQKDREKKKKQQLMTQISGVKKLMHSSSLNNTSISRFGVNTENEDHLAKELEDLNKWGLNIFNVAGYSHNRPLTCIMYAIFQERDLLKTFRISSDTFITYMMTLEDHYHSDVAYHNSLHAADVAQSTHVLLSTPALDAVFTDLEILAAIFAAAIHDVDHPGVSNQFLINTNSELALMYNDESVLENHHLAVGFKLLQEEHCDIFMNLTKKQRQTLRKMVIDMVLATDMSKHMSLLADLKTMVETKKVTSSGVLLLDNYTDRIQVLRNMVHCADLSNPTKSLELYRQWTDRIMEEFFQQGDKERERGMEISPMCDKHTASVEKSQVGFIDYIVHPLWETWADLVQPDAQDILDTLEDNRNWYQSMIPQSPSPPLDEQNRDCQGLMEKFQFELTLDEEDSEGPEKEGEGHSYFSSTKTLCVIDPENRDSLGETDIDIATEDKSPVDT
Sequence of Cytochrome P450 2D6 (Homo sapiens) (P10635 whole entry, looked up): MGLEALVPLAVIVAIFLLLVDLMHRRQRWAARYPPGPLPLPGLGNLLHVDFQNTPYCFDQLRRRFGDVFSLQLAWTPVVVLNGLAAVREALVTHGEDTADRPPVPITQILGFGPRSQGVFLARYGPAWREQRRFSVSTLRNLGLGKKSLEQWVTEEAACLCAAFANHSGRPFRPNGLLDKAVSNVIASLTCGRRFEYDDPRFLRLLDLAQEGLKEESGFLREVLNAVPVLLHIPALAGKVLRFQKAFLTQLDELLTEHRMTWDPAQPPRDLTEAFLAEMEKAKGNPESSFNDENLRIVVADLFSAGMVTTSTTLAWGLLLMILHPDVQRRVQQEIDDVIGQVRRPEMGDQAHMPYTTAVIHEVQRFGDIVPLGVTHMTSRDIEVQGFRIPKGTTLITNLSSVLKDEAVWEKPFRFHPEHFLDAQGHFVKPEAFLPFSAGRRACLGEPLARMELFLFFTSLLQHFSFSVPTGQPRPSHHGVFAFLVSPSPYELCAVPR

As for `NC(=O)[C@@H]1CCCN1Cc1ccc2c(c1)OCO2`, the Potency in assay [1] was greater than 11.4 µM; in assay [3], 3.16 µM (active); in assay [6] it was greater than 46 µM; in [7] it was greater than 9.22 µM. The activity change, negative = inhibition in [2] was -6.11%; in assay [4] it was 7.42%. Also, the activity, negative = inhibition in assay [5] was 6.27%. Moreover, the Potency result in assay [8] and in [9] was “inactive” throughout.

In the case of `Nc1nccc(Nc2ccc(S(N)(=O)=O)cc2)n1`, the Potency in assay [1] was greater than 11.4 µM; in assay [6] it was greater than 46 µM; in [7], greater than 9.22 µM. In addition, the values for the activity change, negative = inhibition in [2] and in assay [4] were 2.96% and -13.6%, respectively. Besides, the Potency result in assay [3], in [8] and in assay [9] was “inactive” in each case. For the same molecule, the activity, negative = inhibition in assay [5] was -5%.

As for `O=C(O)c1ccc(C(=O)c2ccccc2C(=O)O)cc1C(=O)O`, the figures for the Potency in assay [1], in assay [6] and in assay [7] were greater than 11.4 µM, greater than 46 µM and greater than 9.22 µM, respectively. Besides, the activity change, negative = inhibition in assay [2] is -15.3%; in [4] it was 20.9%. Further, the Potency result in assay [3], in assay [8] and in assay [9] was “inactive” in each case. Besides, in assay [5], the activity, negative = inhibition was -1.86%.

With `CCOC(=O)c1c(C)c(C)n2c1NC(=O)C2`, the Potency in assay [1] is greater than 11.4 µM; in assay [3] it was 2 µM (active); in assay [6] it was greater than 46 µM; in assay [7], greater than 9.22 µM. The values for the activity change, negative = inhibition in assay [2] and in assay [4] were 3.42% and -19.4%, respectively. The activity, negative = inhibition in assay [5] is -3.92%. Moreover, the Potency entry in assay [8] and in assay [9] was “inactive” throughout.

On to `OCCSCc1ccccc1`, for which the Potency in [1] was greater than 11.4 µM; in assay [6], greater than 46 µM; in [7], greater than 9.22 µM. Further, the figures for the activity change, negative = inhibition in [2] and in [4] were 2.72% and 3.48%, respectively. The Potency entry in assay [3], in assay [8] and in assay [9] was “inactive” throughout. Further, the activity, negative = inhibition in assay [5] is 4.23%.

With `NC1=C2NC=N[C@@H]2N(C/C=C\c2ccccc2)C=N1`, the Potency in assay [1] was greater than 11.4 µM; in [6], greater than 46 µM; in [7], greater than 9.22 µM. In addition, the results for the activity change, negative = inhibition in [2], in [3] and in [4] were 1.36%, -12.4% [at 2.29 µM] and 4.81%, respectively. Besides, the activity, negative = inhibition in assay [5] was 13.2%. Further, the Potency result in [8] and in [9] was “inactive” in each case.

For the molecule `O=c1[nH]c(=S)[nH]c2c1CN(CCCN1CCOCC1)CN2`, the Potency in [1] is greater than 11.4 µM; in [6], greater than 46 µM; in assay [7], greater than 9.22 µM. Also, the results for the activity change, negative = inhibition in assay [2], in assay [3] and in [4] were 3.35%, -13.5% [at 2.29 µM] and 4.33%, respectively. In addition, the activity, negative = inhibition in [5] is 4.09%. The Potency entry in [8] and in assay [9] was “inactive” throughout.

Take `O=c1ccnc(SCc2ccc(Cl)cc2)[nH]1`: the Potency was greater than 11.4 µM in assay [1], greater than 46 µM in [6] and greater than 9.22 µM in assay [7]. Also, the values for the activity change, negative = inhibition in assay [2] and in [4] were 0.709% and 2.66%, respectively. The Potency result in assay [3], in assay [8] and in assay [9] was “inactive” in each case. Further, the activity, negative = inhibition in assay [5] was 6.94%.

Take `Oc1c(Br)cc(CN(Cc2cc(Br)c(O)c(Br)c2)C2CCCCC2)cc1Br`: the Potency is greater than 11.4 µM in [1]; greater than 46 µM in assay [6]; greater than 9.22 µM in [7]; 2.51 µM (active) in assay [10]; 2.51 µM (active) in assay [11]. For the same molecule, the figures for the activity change, negative = inhibition in [2], in assay [3] and in assay [4] were 11.3%, -5.7% [at 2.29 µM] and -14%, respectively. The activity, negative = inhibition in assay [5] is -10.4%. The Potency result in assay [8] and in assay [9] was “inactive” in each case.

`NCCSC[C@H](N)C(=O)O`: the Potency is greater than 11.4 µM in assay [1], greater than 46 µM in assay [6] and greater than 9.22 µM in assay [7]. Also, the activity change, negative = inhibition in assay [2] is -5.07%; in assay [4], 6.39%. Moreover, the Potency result in assay [3], in [8], in assay [9] and in assay [10] was “inactive” each time. Besides, the activity, negative = inhibition in assay [5] is 6.75%.

With `[Cu].[O-]/N=C1/C(=[OH+])Nc2ccccc21.[O-]Nc1c(O)[nH]c2ccccc12`, the figures for the Potency in [1], in assay [6] and in assay [7] were greater than 11.4 µM, greater than 46 µM and greater than 9.22 µM, respectively. Besides, the figures for the activity change, negative = inhibition in assay [2], in assay [3] and in assay [4] were 3.32%, -20.1% [at 2.29 µM] and 13.2%, respectively. Besides, the activity, negative = inhibition in assay [5] is 5.41%. The Potency entry in [8] and in [9] was “inactive” in each case.

As for `O=C(O)c1[nH]c2c([N+](=O)[O-])cc([N+](=O)[O-])cc2c1C(=O)O`, the Potency in [1] was greater than 11.4 µM; in [3], 0.126 µM (active); in assay [6], greater than 46 µM; in assay [7] it was greater than 9.22 µM; in assay [10], 3.16 µM (active). Further, the results for the activity change, negative = inhibition in [2] and in assay [4] were 0.189% and 2.5%, respectively. Besides, in assay [5], the activity, negative = inhibition is -6.73%. The Potency entry in assay [8] and in [9] was “inactive” in each case.

As for `O=C(O)CCC(=O)Nc1ccc2ccccc2c1`, the Potency in [1] was greater than 11.4 µM; in assay [3], 0.0631 µM (active); in [6], greater than 46 µM; in assay [7], greater than 9.22 µM. For the same molecule, the activity change, negative = inhibition in assay [2] is -0.421%; in assay [4] it was 4.48%. For the same molecule, the activity, negative = inhibition in assay [5] was 8.45%. The Potency result in assay [8] and in assay [9] was “inactive” throughout.

Regarding `Cc1c(Cl)c(S(N)(=O)=O)cc2c1=NC=NS=2(=O)O`, the Potency in assay [1] was greater than 11.4 µM; in [6], greater than 46 µM; in [7] it was greater than 9.22 µM. The activity change, negative = inhibition in [2] is -1%; in assay [3] it was -9.6% [at 2.29 µM]; in assay [4], 4.9%. Besides, in assay [5], the activity, negative = inhibition was 1.77%. For the same molecule, the Potency entry in assay [8], in [9] and in assay [10] was “inactive” throughout.

(Values after PubChem BioAssay (NCATS).)
